Data: PubChem BioAssay (NCATS)
Results filed as inconclusive are left out. The source made the active and inactive calls. Calls come from the whole dose curve; as a rule, active = well fitted curve in the direction sought with a large enough effect; inconclusive = small, poorly fitted or top-dose-only effect, or another doubt; inactive = no such curve, though single readings can be large; an effect the other way counts as inactive or inconclusive.

Assays:
[1] = target: Glutathione peroxidase 1 (Homo sapiens) (UniProt P07203); test: Primary qHTS Assay for Inhibitors of Recombinant Selenoprotein Glutathione Peroxidase 1 (GPX1) (AID 1845191); details: recombinant GPX1, GR-coupled NADPH fluorescence, 15 min; series mostly up to 48.8 µM; note: nearly all actives have a fitted effect of over 65% in size; for activity, negative = inhibition: % is set by controls: 0 for no effect and ±100 for the full control effect
Chain of Glutathione peroxidase 1 (Homo sapiens) (P07203 whole entry, looked up): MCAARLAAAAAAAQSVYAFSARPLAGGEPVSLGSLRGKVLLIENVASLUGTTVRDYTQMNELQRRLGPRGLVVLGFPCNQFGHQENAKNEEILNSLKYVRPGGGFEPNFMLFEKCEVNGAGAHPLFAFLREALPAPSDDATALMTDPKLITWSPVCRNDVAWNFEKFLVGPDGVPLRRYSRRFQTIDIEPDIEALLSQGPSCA
Method in brief: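 10 nM GPX1 + cpd, 30 min RT; start w/ 1 mM GSH, 0.5 mM cumene hydroperoxide, 0.5 mM NADPH, 100 nM GR, 0.01% BSA; buffer 50 mM Tris-HCl pH 7.5, 2 mM EDTA, 150 mM NaCl; Fl 340/450, 0 & 15 min.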

[2] = target: Phospholipid hydroperoxide glutathione peroxidase GPX4 (Homo sapiens) (UniProt P36969); test: Primary qHTS Assay for Inhibitors of Recombinant Selenoprotein Glutathione Peroxidase 4 (GPX4) (AID 1845192); details: recombinant GPX4, GR-coupled NADPH fluorescence, 15 min; series mostly up to 50 µM; note: nearly all actives have a fitted effect of over 65% in size; for activity change, negative = inhibition: % is set by controls: 0 for no effect and ±100 for the full control effect
Chain of Phospholipid hydroperoxide glutathione peroxidase GPX4 (Homo sapiens) (P36969 whole entry, looked up): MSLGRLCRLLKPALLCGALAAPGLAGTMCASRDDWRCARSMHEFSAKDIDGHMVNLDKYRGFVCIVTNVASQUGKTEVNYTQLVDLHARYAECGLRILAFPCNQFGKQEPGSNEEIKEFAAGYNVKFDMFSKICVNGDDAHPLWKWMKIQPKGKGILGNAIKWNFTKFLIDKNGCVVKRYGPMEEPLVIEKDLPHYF
Method in brief: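 NADPH consumption, followed by fluorescence at 340/450 nm between 0 and 15 min, reports GPX4 activity via coupled glutathione reductase (100 nM). Enzyme 200 nM was pre-exposed to compound 30 min; 0.5 mM cumene hydroperoxide and 1 mM GSH served as substrates.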

[3] = target: Luciferin 4-monooxygenase (Photinus pyralis) (UniProt P08659); test: Primary firefly luciferase (FLuc) qHTS assay for identification of artifact compounds. (AID 1845220); details: purified firefly luciferase, luminescence, 5 min; series mostly up to 54.1 µM; note: nearly all actives have a fitted effect of over 60% in size;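 for activity change, negative = inhibition: plate controls were DMSO vehicle for no effect and no enzyme for full effect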
Method in brief: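 FLuc 10 nM; luciferin 10 uM; ATP 10 uM; Tris-acetate pH 7.6, Mg-acetate 10 mM; 15 min RT preincubation; 5 min reaction; luminescence.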

[4] = test system: Nanoluciferase (engineered Oplophorus gracilirostris luciferase); test: Primary Nanoluciferase (NLuc) qHTS assay for identification of artifact compounds. (AID 1845222); details: NLuc-conditioned medium, Nano-Glo luminescence, 5 min; series mostly up to 54.1 µM;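 note: NLuc secreted into diluted conditioned medium of S16 cells; 0% = DMSO and -100% = no enzyme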
Method in brief: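 NLuc from S16 cell medium (1:55) plus test compounds, 15 min, room temperature. Luminescence after Nano-Glo (1:100) addition, 5 min.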

[5] = Primary redox qHTS assay for identification of artifact compounds. (AID 1845223); details: Amplex Red/HRP redox cycling with DTT, fluorescence; series mostly up to 53.8 µM;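 note: 0% = DMSO and 100% = reference compound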
Method in brief: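 Amplex Red (25 uM) and HRP (250 mU/mL) in HBSS, with compounds for 15 min, then 250 uM DTT for 30 min, room temperature, dark. Fluorescence 525/598 nm read; normalized to DMSO and 10 uM DA3003; Hill fit.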

[6] = Primary fluorescence-based thiol-reactive (MSTI) qHTS assay for identification of artifact compounds. (AID 1845221); details: MSTI thiol-reactivity probe, 1 h; series mostly up to 53.8 µM;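 note: thiol-reactive compounds lower the probe fluorescence signal; nearly all actives have a fitted effect of over 65% in size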
Method in brief: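 First, 4 uM MSTI in 2% DMSO/PBS pH 7.4 was dispensed; next, compounds were added; then plates sat 1 h at room temperature without light. Finally, emission at 598 nm was recorded.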

Cc1ccc(S(=O)(=O)Nc2ccccc2N2CCCCC2)s1
inactive: Potency [1] | Potency [2] | Potency [3] | Potency [4] | Potency [5]

O=C(OC[C@@]1(O)CO[C@@H](O[C@H]2[C@H](Oc3ccc(O)cc3)O[C@H](CO)[C@@H](O)[C@@H]2O)[C@@H]1O)c1ccc(O)cc1
inactive: Potency [1] | Potency [2] | Potency [3] | Potency [4] | Potency [5]

COc1cc(O)c2c(c1)C1=CC(O)C(O)CC1(C)OC2=O (centres undefined)
inactive: Potency [1] | Potency [2] | Potency [3] | Potency [4] | Potency [5]

O=C(O[C@H]1[C@@H]2C=CO[C@@H](O[C@@H]3O[C@H](CO)[C@@H](O)[C@H](O)[C@H]3O)[C@@H]2[C@@]2(CO)O[C@@H]12)c1ccccc1
inactive: Potency [1] | Potency [2] | Potency [3] | Potency [4] | Potency [5]

COC(=O)c1ccccc1O[C@@H]1O[C@H](CO)[C@@H](O)[C@H](O)[C@H]1O[C@@H]1O[C@@H](C)[C@H](O)[C@@H](O)[C@H]1O
inactive: Potency [1] | Potency [2] | Potency [3] | Potency [4] | Potency [5]

CC(C)c1nc(-c2ccc(NC(=O)Nc3cccc(C(F)(F)F)c3)c3ccccc23)c2c(N)nccn12
inactive: Potency [1] | Potency [2] | Potency [3] | Potency [4] | Potency [5]

COC(=O)c1ccnc(-c2cc(C(=O)NCCc3ccccc3)ccn2)c1
inactive: Potency [1] | Potency [2] | Potency [3] | Potency [4] | Potency [5]

COc1ncc(Nc2ncc([C@@H](C)N3CCN(S(C)(=O)=O)CC3)cc2-c2nc(C)nc(N)n2)cc1F
inactive: Potency [1] | Potency [2] | Potency [3] | Potency [4] | Potency [5]

COc1ccc(C(O)C(C)OC2OC(CO)C(O)C(O)C2O)cc1 (centres undefined)
inactive: Potency [1] | Potency [2] | Potency [3] | Potency [4] | Potency [5]

CC(O)/C=C/C1C(C)C(O[C@@H]2O[C@H](CO)[C@@H](O)[C@H](O)[C@H]2O)C(O)CC1(C)C (some centres undefined)
inactive: Potency [1] | Potency [2] | Potency [3] | Potency [4] | Potency [5]

c1cc(OCCCN2CCCCC2)ccc1CN1CCCCC1
inactive: Potency [1] | Potency [2] | Potency [3] | Potency [4] | Potency [5]

CC(C)C1=CC2C(CC[C@]2(C)O)[C@](C)(O)CC1 (some centres undefined)
inactive: Potency [1] | Potency [2] | Potency [3] | Potency [4] | Potency [5]

O=S(=O)(c1ccc(S(=O)(=O)n2cnc3ccccc32)cc1)N1CCCCCC1
inactive: Potency [1] | Potency [2] | Potency [3] | Potency [4] | Potency [5]

CC(C)=CCC/C(C)=C/CCC1(C)Oc2c(c(O)cc3c2CN(C(CCC(=O)O)C(=O)O)C3=O)CC1O (centres undefined)
inactive: Potency [1] | Potency [2] | Potency [3] | Potency [4] | Potency [5]

Cc1cc(O)cc(O[C@@H]2O[C@H](CO)[C@@H](O)[C@H](O)[C@H]2O)c1
inactive: Potency [1] | Potency [2] | Potency [3] | Potency [4] | Potency [5]

CN=C(N)NCCCCC/C=C(/C)CC(C)C1OC(=O)C(C)C(O)/C=C/C(C)C(O)CC(O)C(C)C(O)CCC(C)C(O)CC2(O)OC(CC(OC(=O)CC(=O)O)CC(O)CC(O)C(C)C(O)/C(C)=C/CCC1C)CC(O)C2O (centres undefined)
inactive: Potency [1] | Potency [2] | activity change, negative = inhibition [3] -2.65% [at 11.6 µM] | activity, negative = inhibition [4] -0.658% [at 11.6 µM] | redox activity (% of DA3003) [5] -4.57% [at 11.5 µM]

Cc1cccc(/C=N/Nc2cc(N3CCOCC3)n3nc(-c4ccncc4)cc3n2)c1
inactive: Potency [1] | Potency [2] | Potency [3] | Potency [4] | Potency [5]

CC1C(=O)OCC2=CCN3CCC(OC(=O)C(C)(O)C1(C)O)C23 (centres undefined)
inactive: Potency [1] | Potency [2] | Potency [3] | Potency [4] | Potency [5]

CC1=CC(=O)CC(C)(C)[C@@]1(O)CC[C@@H](C)O[C@@H]1O[C@H](CO)[C@@H](O)[C@H](O)[C@H]1O
inactive: Potency [1] | Potency [2] | Potency [3] | Potency [4] | Potency [5]

CC(=O)O[C@@H]1C[C@@H](OC(C)=O)C(C)(C)/C=C/[C@H](C)[C@H](OC(C)=O)[C@@]2(O)C[C@H](C)[C@H](OC(=O)c3ccccc3)[C@@H]2/C=C/1C
inactive: Potency [1] | Potency [2] | Potency [6] | Potency [4] | Potency [5]

COc1ccc(-n2[nH]c(=O)c3[nH]c4cc(Cl)ccc4c(=O)c3c2=O)c(C)c1
inactive: Potency [1] | Potency [2] | Potency [3] | Potency [5]

CC1OC(OC2C(OC3C(O[C@H]4CC[C@@]5(C)C(CC[C@]6(C)C5C(=O)C=C5C7CC(C)(C)CC(O)[C@]7(C)CC[C@]56C)C4(C)C)OC(C(=O)O)C(O)C3O)OCC(O)C2O)C(O)C(O)C1O (some centres undefined)
inactive: Potency [1] | Potency [2] | activity change, negative = inhibition [3] 2.88% [at 11.6 µM] | activity, negative = inhibition [4] -14.3% [at 11.6 µM] | redox activity (% of DA3003) [5] 2.04% [at 11.5 µM]

CC1CC(=O)C2=C(CCC3(O)C(O)c4c(O)cccc4C(=O)C23O)C1 (centres undefined)
inactive: Potency [1] | Potency [2] | Potency [3] | Potency [4] | Potency [5]

CC1=CC(=O)CC2C1(O)CCC(C)C21CC(c2ccoc2)OC1=O (centres undefined)
inactive: Potency [1] | Potency [2] | Potency [3] | Potency [4] | Potency [5]
